Measurements from PubChem BioAssay AID1159580 (chemical genetic matrix, 2015).
“And” between values parts separate entries of the source, which are not always exact repeats. Identical values can stand only once. Among all 5,500 compounds or so, about 2,000 (36%) were called active. Inconclusive results (about 18%) are left out. Cut-off read from the data, not from the text of the source: active = normalized growth mostly below about 0.91 (no sharp cut-off); inconclusive = no clear call, values can overlap the other calls; inactive = mostly above about 0.92. The list shows a part of the results.

Experiment: chemical genetic growth profiling, strain panel (AID 1159580);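 note: tested at 20 µM; growth read once vehicle control cultures reached saturation at 30 °C; 1 = growth at the plate median or of vehicle wells; lower values mean less growth of the strain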
Details: S. cerevisiae deletion strains, growth OD

Measured: normalized growth

Clc1cccc(Cl)c1NC1=NCCN1
inactive: locus YAL021C, strain ccr4, hits give low values 0.973 | locus YAL026C, strain drs2, hits give low values 1.01 | locus YAL030W, strain snc1, hits give low values 0.993 | locus YAL040C, strain CLN3, hits give low values 0.999 | locus YBL061C, strain skt5, hits give low values 0.972 | locus YBR009C, strain hhf1, hits give low values 1 | locus YBR021W, strain FUR4, hits give low values 1.03 | locus YBR023C, strain chs3, hits give low values 0.983 | locus YBR171W, strain sec66, hits give low values 0.977 | locus YBR229C, strain ROT2, hits give low values 0.999 | locus YBR231C, strain swc5, hits give low values 0.998 | locus YBR279W, strain paf1, hits give low values 1.01 | locus YCL011C, strain gbp2, hits give low values 0.96 | locus YCL016C, strain dcc1, hits give low values 0.962 | locus YCL029C, strain bik1, hits give low values 1.02 | locus YCL061C, strain MRC1, hits give low values 0.989 | locus YCL069W, strain vba3, hits give low values 0.991 | locus YCR088W, strain abp1, hits give low values 0.992 | locus YDL005C, strain med2, hits give low values 0.996 | locus YDL035C, strain GPR1, hits give low values 1.02 | locus YDL040C, strain nat1, hits give low values 1.01 | locus YDL074C, strain BRE1, hits give low values 1.03 | locus YDL101C, strain DUN1, hits give low values 1.02 | locus YDL134C, strain PPH21, hits give low values 1.01 | locus YDL185W, strain tfp1, hits give low values 1.01 | locus YDL192W, strain arf1, hits give low values 1.02 | locus YDR001C, strain nth1, hits give low values 0.972 | locus YDR069C, strain doa4, hits give low values 0.992 | locus YDR101C, strain arx1, hits give low values 1.03 | locus YDR137W, strain rgp1, hits give low values 0.959 | locus YDR150W, strain NUM1, hits give low values 1.01 | locus YDR159W, strain sac3, hits give low values 1.01 | locus YDR162C, strain NBP2, hits give low values 1.01 | locus YDR195W, strain ref2 0.994 | locus YDR297W, strain sur2, hits give low values 0.98 | locus YDR318W, strain mcm21, hits give low values 1.02 | locus YDR334W, strain swr1, hits give low values 0.954 | locus YDR335W, strain msn5, hits give low values 0.973 | locus YDR388W, hits give low values 1.01 | locus YDR392W, strain spt3, hits give low values 0.904 | locus YDR502C, strain sam2, hits give low values 1.03 | locus YEL003W, strain gim4, hits give low values 0.984 | locus YEL037C, strain rad23, hits give low values 0.999 | locus YEL061C, strain CIN8 (second series), hits give low values 0.988 | locus YEL061C, strain CIN8, hits give low values 1.01 | locus YER002W, strain NOP16, hits give low values 0.99 | locus YER015W, strain faa2, hits give low values 1 | locus YER016W, strain bim1, hits give low values 0.996 | locus YER110C, hits give low values 1.02 | locus YER111C, strain swi4, hits give low values 0.993 | locus YER155C, strain BEM2 (second series), hits give low values 1 | locus YER155C, strain BEM2, hits give low values 1.01 | locus YER167W, strain BCK2, hits give low values 1.01 | locus YFR010W, strain ubp6, hits give low values 0.998 | locus YGL078C, strain dbp3, hits give low values 1.03 | locus YGL086W, strain mad1, hits give low values 1.06 | locus YGL167C, strain pmr1, hits give low values 0.991 | locus YGL173C, strain kem1, hits give low values 0.985 | locus YGL227W, strain vid30, hits give low values 0.992 | locus YGL240W, strain doc1, hits give low values 0.995 | locus YGL248W, strain PDE1, hits give low values 1.03 | locus YGL253W, strain hxk2, hits give low values 0.963 | locus YGR135W, strain pre9, hits give low values 1.04 | locus YGR229C, strain SMI1, hits give low values 0.992 | locus YGR252W, strain gcn5, hits give low values 1.05 | locus YHR013C, strain ard1, hits give low values 0.965 | locus YHR027C, strain rpn1, hits give low values 0.98 | locus YHR030C, strain SLT2, hits give low values 1.01 and 0.969 | locus YHR079C, strain IRE1 (second series), hits give low values 1.02 | locus YHR079C, strain IRE1, hits give low values 0.98 | locus YHR094C, strain hxt1, hits give low values 1.02 | locus YHR129C, strain ARP1, hits give low values 1.01 | locus YHR142W, strain chs7, hits give low values 0.932 | locus YHR200W, strain rpn10, hits give low values 1.02 | locus YIL066C, strain RNR3, hits give low values 1.01 | locus YIL073C, strain SPO22, hits give low values 1.07 | locus YIL125W, strain kgd1, hits give low values 1.02 | locus YIR030C, strain dcg1, hits give low values 1.01 | locus YJL092W, strain hpr5, hits give low values 0.994 | locus YJL095W, strain BCK1 (second series), hits give low values 0.983 | locus YJL095W, strain BCK1, hits give low values 1.04 and 0.975 | locus YJL115W, strain asf1, hits give low values 0.969 | locus YJL129C, strain trk1, hits give low values 0.97 | locus YJL134W, strain LCB3, hits give low values 1.01 | locus YJL154C, strain vps35, hits give low values 0.972 | locus YJL164C, strain tpk1, hits give low values 0.996 | locus YJL166W, strain qcr8, hits give low values 0.953 | locus YJL168C, strain set2, hits give low values 1.02 | locus YJL187C, strain SWE1 (second series), hits give low values 1.03 | locus YJL187C, strain SWE1, hits give low values 1 | locus YJR043C, strain POL32, hits give low values 1.03 | locus YJR066W, strain TOR1, hits give low values 0.996 | locus YJR075W, strain HOC1, hits give low values 1.01 | locus YKL009W, strain mrt4, hits give low values 1.02 | locus YKL068W, hits give low values 1 | locus YKL085W, strain MDH1 (second series), hits give low values 1.06 | locus YKL085W, strain MDH1, hits give low values 1.06 | locus YKL160W, strain elf1, hits give low values 0.951 | locus YKL190W, strain CNB1, hits give low values 1.01 | locus YKR001C, strain vps1, hits give low values 1.01 | locus YKR026C, strain gcn3, hits give low values 0.986 | locus YKR091W, strain srl3, hits give low values 0.982 | locus YLL001W, strain dnm1, hits give low values 0.933 | locus YLL026W, hits give low values 0.986 | locus YLL041C, strain sdh2, hits give low values 1 | locus YLR027C, strain aat2, hits give low values 1.01 | locus YLR039C, strain RIC1, hits give low values 1.01 | locus YLR058C, strain SHM2, hits give low values 1.02 | locus YLR102C, strain apc9, hits give low values 1.01 | locus YLR113W, strain HOG1, hits give low values 0.951 | locus YLR221C, strain rsa3, hits give low values 0.944 | locus YLR258W, strain gsy2, hits give low values 0.985 | locus YLR262C, strain YPT6 (second series), hits give low values 0.974 | locus YLR262C, strain YPT6, hits give low values 0.982 | locus YLR268W, strain sec22, hits give low values 1.02 | locus YLR320W, strain mms22, hits give low values 0.944 | locus YLR330W, strain CHS5, hits give low values 1.01 | locus YLR342W, strain FKS1 (second series), hits give low values 1.01 | locus YLR342W, strain FKS1, hits give low values 0.995 | locus YLR357W, strain rsc2, hits give low values 0.974 | locus YLR370C, strain arc18, hits give low values 0.968 | locus YLR371W, strain rom2, hits give low values 1.01 | locus YLR384C, strain iki3, hits give low values 0.988 | locus YLR418C, strain cdc73, hits give low values 1.05 | locus YML016C, strain PPZ1, hits give low values 1 | locus YML032C, strain rad52, hits give low values 1.02 | locus YML120C, strain ndi1, hits give low values 0.941 | locus YML124C, strain tub3, hits give low values 1.01 | locus YMR058W, strain fet3, hits give low values 0.99 | locus YMR078C, strain ctf18, hits give low values 1.01 | locus YMR125W, strain sto1, hits give low values 0.958 | locus YMR129W, hits give low values 0.999 | locus YMR205C, strain PFK2, hits give low values 0.947 | locus YMR223W, strain ubp8, hits give low values 1.04 | locus YMR231W, strain pep5, hits give low values 0.999 | locus YMR263W, strain SAP30, hits give low values 0.988 | locus YMR307W, strain GAS1, hits give low values 1.09 | locus YNL067W, strain RPL9B, hits give low values 1.05 | locus YNL071W, strain lat1, hits give low values 0.993 | locus YNL175C, strain NOP13, hits give low values 1.01 | locus YNL183C, strain NPR1, hits give low values 0.926 | locus YNL197C, strain WHI3, hits give low values 0.999 | locus YNL209W, strain ssb2, hits give low values 0.991 | locus YNL224C, strain SQS1, hits give low values 1 | locus YNL233W, strain BNI4, hits give low values 1.02 | locus YNL248C, strain rpa49, hits give low values 0.995 | locus YNL250W, strain rad50, hits give low values 1.02 | locus YNL271C, strain bni1, hits give low values 1.02 | locus YNL298W, strain CLA4, hits give low values 1.02 | locus YNL307C, strain MCK1, hits give low values 1.02 | locus YNL322C, strain KRE1 (second series), hits give low values 0.982 | locus YNR049C, strain mso1, hits give low values 0.981 | locus YNR052C, strain pop2, hits give low values 1.02 | locus YOL006C, strain TOP1, hits give low values 1.18 | locus YOL012C, strain htz1 0.754 | locus YOL147C, strain pex11, hits give low values 1.02 | locus YOR001W, strain rrp6, hits give low values 1.04 | locus YOR061W, strain CKA2, hits give low values 1.01 | locus YOR069W, strain VPS5, hits give low values 1.01 | locus YOR070C, strain gyp1, hits give low values 0.996 | locus YOR080W, strain dia2, hits give low values 0.979 | locus YOR083W, strain WHI5 (second series), hits give low values 0.997 | locus YOR083W, strain WHI5, hits give low values 0.957 | locus YOR106W, strain vam3, hits give low values 0.944 | locus YOR136W, strain idh2, hits give low values 1.03 | locus YOR144C, strain elg1, hits give low values 1.01 | locus YOR184W, strain ser1, hits give low values 1.03 | locus YOR231W, strain MKK1, hits give low values 0.989 | locus YOR265W, strain rbl2, hits give low values 1 | locus YOR270C, strain vph1, hits give low values 0.939 | locus YOR290C, strain snf2, hits give low values 0.939 | locus YOR316C, strain cot1, hits give low values 1.02 | locus YPL051W, strain arl3, hits give low values 0.991 | locus YPL055C, strain LGE1, hits give low values 1.04 | locus YPL078C, strain atp4, hits give low values 0.954 | locus YPL106C, strain sse1, hits give low values 0.94 | locus YPL240C, strain hsp82, hits give low values 1 | locus YPL256C, strain CLN2, hits give low values 0.993 | locus YPR119W, strain clb2, hits give low values 1.02 | locus YPR141C, strain kar3, hits give low values 1.01 | locus YPR163C, strain tif3, hits give low values 1.01 | locus YPR167C, strain met16, hits give low values 1.01 | strain wtn01, hits give low values 1.04
